According to PubChem BioAssay (Tox21):
“And” between values parts separate entries of the source, which are not always exact repeats. Equal entries are not always repeated. Results filed as inconclusive are left out. Some compounds were tested as several samples or in several runs, with calls that do not always agree. The source made the active and inactive calls. Unless noted, the call rests on the fitted dose curve; in most records, active means well fitted curve in the direction sought with a large enough effect in the repeat runs; inconclusive means weak or mixed curves; inactive means no such curve, though single readings can be large; an effect the other way counts as inactive or inconclusive.

Legend:
[1] = qHTS assay for small molecule agonists of the p53 signaling pathway (AID 651631; calls by dose curve; further: nearly all actives have a fitted effect of over 15% in size; further: potency means the concentration at half of the fitted maximal effect)
How it was run: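 Agonist mode screen using a stably integrated beta-lactamase gene under p53 response elements in HCT-116 cells. Compound exposure lasts 16 h at 37 °C; fluorescence intensity is measured following 2 h FRET substrate loading.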

[2] = qHTS assay for small molecules that induce genotoxicity in human embryonic kidney cells expressing luciferase-tagged ATAD5 (AID 651632); further: nearly all actives have a fitted effect of over 15% in size; further: potency means the concentration at half of the fitted maximal effect
How it was run: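 Luminescent reporter readout, HEK293T ATAD5-luc line: 16 hr drug exposure (37C, 5% CO2) followed by Amplite, 30 min RT.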

[3] = qHTS assay for small molecule agonists of the p53 signaling pathway - cell viability (AID 651633; calls by dose curve; further: nearly all actives have a fitted effect of over 30% in size; further: potency means the concentration at half of the fitted maximal effect)
How it was run: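 p53RE-bla cells, seeded at 4,000 per well and rested 5 h at 37 C/5% CO2, received compounds in DMSO for 16 h at 37 C. CellTiter-Glo was then added, and luminescence was read after 30 min at room temperature to gauge cytotoxicity.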

[4] = qHTS assay for small molecules that induce genotoxicity in human embryonic kidney cells expressing luciferase-tagged ATAD5 - cell viability (AID 651634; calls by dose curve; further: nearly all actives have a fitted effect of over 25% in size)
How it was run: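 Viability read: CellTiter-Fluor fluorescence, 30 min at 37C. Cells: HEK293T, luciferase-tagged ATAD5. Exposure: 15.5 hr, 37C, 5% CO2, compound or DMSO vehicle.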

[5] = qHTS assay for small molecule disruptors of the mitochondrial membrane potential - cell viability (AID 720634; calls by dose curve; further: nearly all actives have a fitted effect of over 20% in size; further: potency means the concentration at half of the fitted maximal effect)
How it was run: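 HepG2, 1 hr compound, 37 C. ATP luminescence via CellTiter-Glo, 30 min RT, same well as m-MPI.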

[6] = qHTS assay for small molecule disruptors of the mitochondrial membrane potential (AID 720635); further: potency means the concentration at half of the fitted maximal effect
How it was run: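 HepG2 cells (2,000/well) attached overnight at 37C, then took compound for 1 hr at 37C, 5% CO2. Mito-MPS dye was added for 30 min; fluorescence was read at 490/535 nm (monomers) and 540/590 nm (aggregates).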

[7] = qHTS assay to test for compound auto fluorescence at 590 nm (red) in HepG2 cells (AID 720674)
How it was run: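 Rose Bengal sodium served as the red fluorophore standard. HepG2 monolayers (overnight attachment, MEM with 10% FBS) were exposed to test compounds for 1 hr at 37 C and read at Ex 540/Em 590 nm.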

[8] = qHTS assay to test for compound auto fluorescence at 535 nm (green) in HepG2 cells (AID 720675)
[9] = qHTS assay to test for compound auto fluorescence at 460 nm (blue) in HEK293 cells (AID 720678)
How it was run: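 Blue-channel (Ex/Em 405/460 nm) intensity measured in HEK293 cultures after overnight compound exposure at 37C; signal expressed relative to triamterene. Cells plated 2,000 per well in 10% dialyzed FBS medium and allowed 4-5 hr to attach.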

[10] = qHTS assay to test for compound auto fluorescence at 590 nm (red) in HEK293 cells (AID 720679)
How it was run: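 Red-channel autofluorescence (Ex/Em 540/590 nm; Rose Bengal sodium reference) was measured after overnight 37C, 5% CO2 exposure of attached HEK293 cells, 2,000 per well in medium with 10% dialyzed FBS.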

[11] = qHTS assay to test for compound auto fluorescence at 535 nm (green) in HEK293 cells (AID 720680)
[12] = qHTS assay to test for compound auto fluorescence at 460 nm (blue) in HEK293 cell free culture (AID 720681)
How it was run: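 Test compounds were pinned into cell-free culture medium (DMEM with 10% FBS) and fluorescence was read directly at Ex/Em 405/460 nm. Signals were expressed as fluorescence equivalents of triamterene, with DMSO vehicle as control.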

[13] = qHTS assay to test for compound auto fluorescence at 590 nm (red) in HEK293 cell free culture (AID 720683)
How it was run: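 Tox21 10K library compounds were pinned into cell-free DMEM with 10% FBS and fluorescence was read at excitation 540 nm. Activity is expressed as Rose Bengal sodium equivalency.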

[14] = qHTS assay to test for compound auto fluorescence at 590 nm (red) in HepG2 cell free culture (AID 720684)
How it was run: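 Measured in medium alone (MEM containing 10% FBS) following pintool addition of compound; emission at 590 nm with 540 nm excitation, referenced to Rose Bengal sodium.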

[15] = qHTS assay to test for compound auto fluorescence at 460 nm (blue) in HepG2 cell free culture (AID 720685)
How it was run: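 Compound (23 nL) or DMSO pinned into cell-free MEM with 10% FBS; blue fluorescence read at 405/460 nm excitation/emission, expressed as auto-fluorescence equivalency to triamterene.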

[16] = qHTS assay to test for compound auto fluorescence at 535 nm (green) in HepG2 cell free culture (AID 720686)
[17] = qHTS assay to test for compound auto fluorescence at 460 nm (blue) in HepG2 cells (AID 720687)
How it was run: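 Cells (2,000/well in MEM with 10% FBS) attached overnight at 37 C, then were exposed to compound or DMSO for 1 hr at 37 C, 5% CO2. Fluorescence read at Ex/Em 405/460 nm, expressed as triamterene-equivalent signal.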

[18] = biological target: Glucocorticoid receptor (Homo sapiens) (UniProt P04150); experiment: qHTS assay to identify small molecule agonists of the glucocorticoid receptor (GR) signaling pathway (AID 720691; active means well fitted activation curve with a large enough effect in the signal ratio in the repeat runs, not every such curve was filed as active; the % refers to the signal ratio)
How it was run: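 qHTS in GR-bla HeLa cells: 4 h settling at 37 C/5% CO2, 18 h compound incubation at 37 C, 2 h LiveBLAzer B/G FRET substrate at room temperature, fluorescence intensity measured.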

[19] = biological target: Glucocorticoid receptor (Homo sapiens) (UniProt P04150); experiment: qHTS assay to identify small molecule antagonists of the glucocorticoid receptor (GR) signaling pathway (AID 720692; active means well fitted inhibition curve with a large enough effect in the signal ratio in the repeat runs, not every such curve was filed as active; the % refers to the signal ratio)
How it was run: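 Inhibition of glucocorticoid signalling is measured in HeLa cells with a GRE-controlled beta-lactamase reporter; cells are co-treated with compound and 5 nM dexamethasone (final) for 18 h before FRET substrate readout.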

[20] = qHTS assay to test for compound auto fluorescence at 535 nm (green) in HEK293 cell free culture (AID 720682)
How it was run: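 No cells present: wells hold DMEM supplemented with 10% FBS, into which compound or vehicle is pinned. Green emission is then recorded (485 nm excitation, 535 nm emission) and scaled to fluorescein.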

Measured: Potency

Sequence of Glucocorticoid receptor (Homo sapiens) (P04150 whole entry, looked up): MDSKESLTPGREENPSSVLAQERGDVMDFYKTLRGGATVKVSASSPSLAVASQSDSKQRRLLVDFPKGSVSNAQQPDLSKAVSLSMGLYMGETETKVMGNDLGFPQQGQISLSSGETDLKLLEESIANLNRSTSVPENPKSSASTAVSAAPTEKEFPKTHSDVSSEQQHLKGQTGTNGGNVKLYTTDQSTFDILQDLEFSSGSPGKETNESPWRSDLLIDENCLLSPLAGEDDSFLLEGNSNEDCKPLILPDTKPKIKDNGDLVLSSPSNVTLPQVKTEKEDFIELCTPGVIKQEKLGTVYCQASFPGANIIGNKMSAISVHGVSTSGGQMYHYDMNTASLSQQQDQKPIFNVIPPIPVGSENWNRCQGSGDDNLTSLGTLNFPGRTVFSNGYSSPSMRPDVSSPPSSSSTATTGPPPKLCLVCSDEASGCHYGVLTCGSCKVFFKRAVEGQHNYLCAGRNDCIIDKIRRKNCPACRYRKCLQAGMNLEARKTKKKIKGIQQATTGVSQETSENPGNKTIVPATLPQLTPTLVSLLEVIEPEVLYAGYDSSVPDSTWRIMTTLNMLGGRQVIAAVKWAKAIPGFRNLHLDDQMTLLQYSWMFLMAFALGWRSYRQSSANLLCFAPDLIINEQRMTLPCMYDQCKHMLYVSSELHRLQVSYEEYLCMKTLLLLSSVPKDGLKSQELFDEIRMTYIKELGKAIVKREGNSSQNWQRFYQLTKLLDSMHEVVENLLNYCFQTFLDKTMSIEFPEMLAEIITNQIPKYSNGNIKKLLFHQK

CCC(C)(C)c1ccc(O)cc1
55 µM (active) and inactive: [5]
active: [6] 26.6 µM and 17.4 µM and 15.4 µM
not listed: [20]
inactive: all other assays above

Nc1ccc(Cl)cc1N
active: [1] 19.3 µM | [2] 56.7 µM and 5.45 µM | [6] 4.5 µM and 770 nM
inactive: all other assays above

CCCCOCCOP(=O)(OCCOCCCC)OCCOCCCC
27.3 µM (active) and inactive: [6]
54.5 µM (active) and inactive: [3] | [5]
not listed: [8]
inactive: all other assays above

CC(C)NC(C)C
not listed: [14]
inactive: all other assays above

N#CCCCl
not listed: [14] | [20]
inactive: all other assays above

COP(=S)(OC)Oc1cc(Cl)c(Cl)cc1Cl
active: [6] 11.9 µM and 29.8 µM and 7.64 µM
not listed: [8]
inactive: all other assays above

CCCCCCOC(=O)c1ccccc1C(=O)OCCCCCC
active: [6] 27.9 µM
inactive: all other assays above

NNC(N)=S
63.5 µM (active) and inactive: [6]
not listed: [20]
inactive: all other assays above

NNC(=S)NN
not listed: [11] | [18] | [19]
inactive: all other assays above

C=CC(=O)OCCO
not listed: [19]
inactive: all other assays above

COc1ccc(C(CN(C)C)C2(O)CCCCC2)cc1 (stereo unspecified)
not listed: [8] | [18] | [19]
inactive: all other assays above

COP(=O)(OC)OC
inactive: all assays above

O=c1oc2ccccc2c(O)c1C(CC(O)c1ccc(-c2ccc(Br)cc2)cc1)c1ccccc1 (stereo unspecified)
active: [1] 21.1 µM and 46 µM | [3] 9.44 µM and 51.6 µM | [5] 6.68 µM | [6] 6.68 µM and 23 µM
not listed: [14] | [18] | [19]
inactive: all other assays above

O=P(Oc1ccccc1)(Oc1ccccc1)Oc1ccccc1
active: [5] 13.6 µM | [6] 242 nM and 1.22 µM
not listed: [11] | [20]
inactive: all other assays above
